Measurements from the supplement of paper PMC3334620.
In all, about 33,000 sequences were measured (“E-score (-0.5 to 0.5)”: median about -0.013, highest 2% from about 0.3 on). Only a selection was taken, and the highest values are over-represented in it overall.

Target: T1, Msn1 (UniProt P22148)
T1 sequence: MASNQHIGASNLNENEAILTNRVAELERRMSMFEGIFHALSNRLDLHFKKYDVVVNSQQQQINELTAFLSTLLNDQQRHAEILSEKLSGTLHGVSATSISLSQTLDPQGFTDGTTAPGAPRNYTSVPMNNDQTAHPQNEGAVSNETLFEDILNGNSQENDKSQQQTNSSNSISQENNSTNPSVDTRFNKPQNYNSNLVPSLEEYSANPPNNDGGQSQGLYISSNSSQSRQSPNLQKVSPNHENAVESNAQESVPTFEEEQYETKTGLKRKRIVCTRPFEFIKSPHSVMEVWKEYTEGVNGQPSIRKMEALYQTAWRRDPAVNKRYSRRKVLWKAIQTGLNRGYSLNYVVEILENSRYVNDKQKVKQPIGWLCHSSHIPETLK
Assay: PBM E-score (8-mer binding enrichment) (E-score (-0.5 to 0.5)); higher = stronger / more preferred TF binding
Conditions: protein concentration: 200 nM; construct: GST-full length
Method in brief: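 Detection of bound protein used fluorescent anti-GST, with scans normalised by masliner. The proteins were GST-tagged yeast transcription factors applied at about 100-200 nM to universal all-10-mer Agilent arrays made double-stranded by primer extension. Each ungapped eight-base word, pooled with its reverse complement, was scored with an E-score from the Universal PBM Analysis Suite.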

Row | Sequence | PBM E-score
1 | CTGTCCCA | 0.281
2 | GAGCCTTA | -0.168
3 | GTCGGAGA | 0.0165
4 | TAAATCCA | 0.0101
5 | CCAAAATC | 0.0937
6 | ACTTGTCT | 0.407
7 | GGGGGAAC | -0.456
8 | AAGAGGGT | -0.12
9 | ACCCTGAG | -0.0157
10 | AGTCCGGA | 0.267
11 | GAGGACAC | 0.398
12 | CGCTAACC | -0.084
13 | CGGCTTAC | 0.051
14 | ATATGGAG | 0.12
15 | AGGCAACA | -0.161
16 | CAAGAAAG | 0.0067
17 | GGGAGCGA | -0.219
18 | ATATTGTG | -0.00984
19 | AGACAATG | 0.295
20 | AAGTACCA | 0.107
21 | GGGGGACA | 0.287
22 | CTGGGACA | 0.444
23 | GCGGCCGA | -0.0302
24 | AAATATAA | 0.272
25 | GAAACGAA | 0.115

Row | Sequence | PBM E-score
26 | CCATTGTC | 0.311
27 | AGATTGTC | 0.369
28 | TATGGGGA | 0.123
29 | AGTTAAAT | 0.0476
30 | CCTCCGGA | 0.102
31 | ACGTTGTC | 0.119
32 | AGTTAGAC | 0.124
33 | CTTTTGTA | 0.3
34 | AGACATGA | 0.226
35 | ACAGACAT | 0.399
36 | TGCTGACA | 0.125
37 | ACGACATG | 0.364
38 | ATAAATTA | 0.343
39 | CAAGGACC | 0.0568
40 | ACTGGACA | 0.374
41 | TCAGGAAA | 0.0903
42 | CTTTGTCA | 0.311
43 | CTAGTGGA | -0.211
44 | CCGGGACG | -0.0555
45 | AAATCTGT | 0.138
46 | CTAGTAGC | -0.165
47 | ACACGACA | 0.225
48 | AGGTCCAC | -0.067
49 | TACATCTA | 0.105
50 | ATTAAAAG | 0.156

Row | Sequence | PBM E-score
51 | ACGTGACA | 0.27
52 | AATATTAT | 0.208
53 | GCTGGAAA | -0.0496
54 | AAGTGATA | -0.052
55 | ATCCATAA | 0.124
56 | CCTGCCAA | -0.125
57 | ACGGGACT | 0.0899
58 | CTTATGAC | 0.233
59 | CAACCAGC | -0.114
60 | AGAGCCGC | -0.0659
61 | GTGGACAA | 0.468
62 | AGACACAC | 0.133
63 | CCAAGGAC | 0.16
64 | ATTTGTTG | 0.177
65 | AGGACAAT | 0.483
66 | CCAGCAAA | 0.06
67 | TAAGGATA | 0.13
68 | TCGTACAA | 0.294
69 | AGAAATCC | -0.0711
70 | ATAAAGTA | 0.243
71 | AACCTACA | 0.0149
72 | AAGGACAC | 0.449
73 | CATTGGGG | -0.125
74 | ACATATTC | 0.34
75 | AGACATAA | 0.373

Row | Sequence | PBM E-score
76 | CAAGGGCG | -0.191
77 | AAAGACCT | 0.0725
78 | ACCGCGCC | -0.168
79 | ATTATAAA | 0.17
80 | CGGACGAG | 0.0588
81 | AAATTTGG | 0.104
82 | GGCCAAAA | 0.00072
83 | AAAATGGG | 0.182
84 | AAACATAC | -0.0227
85 | CAGGCGGA | 0.223
86 | GACCACCA | -0.246
87 | GCAGGACA | 0.47
88 | AGGTGCCC | -0.275
89 | AACCTAAA | 0.121
90 | ATGGGACG | -0.188
91 | CATGACAA | 0.383
92 | TAGGGAGA | -0.215
93 | ACGAGCGT | -0.173
94 | GCGACATA | 0.299
95 | ATTGTGTG | -0.0187
96 | AGGACAAC | 0.436
97 | GATTTTCA | 0.209
98 | CGTGTCCA | 0.424
99 | CACATTAC | 0.0152
100 | GCATATGC | -0.0698

Row | Sequence | PBM E-score
101 | ACTCGAGT | 0.14
102 | ATATCACG | -0.0452
103 | ACAAGTCC | 0.363
104 | GGCGAGGA | -0.0575
105 | ATAGGACC | -0.11
106 | GCGGATCA | -0.116
107 | GTGTCCAA | 0.389
108 | GTCTGTGA | 0.0908
109 | CGGCAGCC | -0.118
110 | CTGGCCAA | -0.0295
111 | AGGACAGG | 0.28
112 | CTGTGAGA | 0.00231
113 | ATGACGAA | 0.0573
114 | AAGGACGT | 0.32
115 | CATGTCAA | 0.236
116 | CTGAGAGA | -0.0585
117 | ACTGTTAC | -0.0545
118 | GATTCACC | -0.145
119 | GTCTCAAC | 0.136
120 | GCCTAAAC | 0.0003
121 | ATCCCTGC | -0.24
122 | ATATTTTC | 0.226
123 | TATGGACA | 0.476
124 | ACGGTTAA | -0.117
125 | TAACATAA | 0.214

Row | Sequence | PBM E-score
126 | TGTCTAAA | 0.38
127 | ACCTAACG | -0.203
128 | CTCCTAAC | -0.278
129 | ACCTCAGA | -0.147
130 | CGTGTCGC | 0.202
131 | CGCATACG | -0.0304
132 | CATTGTCA | 0.158
133 | CCGTTGTC | 0.304
134 | TAATGTCA | 0.259
135 | CCTTTGCC | -0.104
136 | CTTGGCCA | -0.0402
137 | CGCGACAG | -0.00106
138 | AGATGTAA | 0.102
139 | TCATATGA | 0.297
140 | GCGTGTCA | 0.136
141 | AGATTGTA | 0.091
142 | GAAGGACC | -0.139
143 | GCGGTCCC | -0.188
144 | CTGTGTCA | 0.02
145 | CTGGACAG | 0.0403
146 | CCTAGCCA | -0.0603
147 | AAGGACGG | -0.145
148 | GAGTCCAA | -0.0901
149 | TAGGGGCA | -0.254
150 | TAGACGAA | 0.0138

Row | Sequence | PBM E-score
151 | GAGACCTC | -0.0881
152 | CTTCGGGA | 0.15
153 | AAAAAGTG | -0.0627
154 | ATTAAAAC | 0.156
155 | AGAGAGAC | -0.0618
156 | CAGGACGC | 0.00853
157 | CAGGTCTC | -0.00322
158 | CAGACAAA | 0.451
159 | CTAAATGC | 0.035
160 | AAAAATGC | 0.0785
161 | ACATTTGA | 0.311
162 | AGCGACAA | 0.301
163 | CCCGTAAG | -0.117
164 | TAGTTGCA | 0.0158
165 | GGAAGACA | 0.251
166 | CGTATGTC | 0.359
167 | GCTTTCGA | -0.175
168 | TACAAAGA | 0.208
169 | AAGTGTCT | 0.257
170 | AGAAGCGG | -0.101
171 | ACTGGGCC | -0.0731
172 | GAAAAGTC | 0.326
